Records with an inconclusive call do not appear. Calls of active or inactive are those of the source. Unless noted, calls come from the whole dose curve; as a rule, active = well fitted curve in the direction sought with a large enough effect in the repeat runs; inconclusive = weak or mixed curves; inactive = flat fitted curve, though single readings scatter.
Columns and labels:
[1] = qHTS assay to test for compound auto fluorescence at 535 nm (green) in HEK293 cells (AID 720680)
[2] = qHTS assay to test for compound auto fluorescence at 460 nm (blue) in HEK293 cell free culture (AID 720681)
Method in brief: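 Compounds were added to cell-free DMEM with 10% FBS and fluorescence read directly. The blue channel used 405 nm excitation and 460 nm emission, with triamterene as the reference fluorophore.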

[3] = qHTS assay to test for compound auto fluorescence at 535 nm (green) in HEK293 cell free culture (AID 720682)
Method in brief: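 Measurement is a direct plate read of green fluorescence (485 nm in, 535 nm out) after compound addition to serum-supplemented DMEM lacking cells, with fluorescein used to express intensities.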

[4] = qHTS assay to test for compound auto fluorescence at 590 nm (red) in HEK293 cell free culture (AID 720683)
Method in brief: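 Cell-free wells of DMEM with 10% FBS received compound, and intrinsic fluorescence was read at excitation/emission 540/590 nm. Values expressed as equivalence to Rose Bengal sodium.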

[5] = qHTS assay to test for compound auto fluorescence at 460 nm (blue) in HepG2 cell free culture (AID 720685)
Method in brief: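 Compound (23 nL) or DMSO pinned into cell-free MEM with 10% FBS; blue fluorescence read at 405/460 nm excitation/emission, expressed as auto-fluorescence equivalency to triamterene.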

[6] = qHTS assay to test for compound auto fluorescence at 535 nm (green) in HepG2 cell free culture (AID 720686)
[7] = qHTS assay to test for compound auto fluorescence at 460 nm (blue) in HepG2 cells (AID 720687)
Method in brief: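 HepG2 cells in MEM with 10% FBS, attached overnight at 37 C, were exposed to compound or DMSO for 1 hr at 37 C, 5% CO2. Blue fluorescence was read at 405/460 nm, with triamterene as reference fluorophore.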

[8] = target: Glucocorticoid receptor (Homo sapiens) (UniProt P04150); assay: qHTS assay to identify small molecule agonists of the glucocorticoid receptor (GR) signaling pathway (AID 720691; active = well fitted activation curve with a large enough effect in the signal ratio in the repeat runs, not every such curve was filed as active; the % refers to the signal ratio; note: potency is the fitted concentration of half-maximal effect)
Method in brief: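 GR-bla HeLa cells (beta-lactamase reporter under glucocorticoid response element) were plated 4 h at 37 C/5% CO2, given compounds in DMSO, and incubated 18 h at 37 C. LiveBLAzer B/G FRET substrate was added for 2 h at room temperature, then fluorescence intensity read.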

[9] = target: Glucocorticoid receptor (Homo sapiens) (UniProt P04150); assay: qHTS assay to identify small molecule antagonists of the glucocorticoid receptor (GR) signaling pathway (AID 720692; active = well fitted inhibition curve with a large enough effect in the signal ratio in the repeat runs, not every such curve was filed as active; the % refers to the signal ratio; note: potency is the fitted concentration of half-maximal effect)
Method in brief: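 GR-bla HeLa cells (beta-lactamase reporter under glucocorticoid response element) were pre-plated 4 h at 37 C, treated with compounds plus 5 nM dexamethasone (final) for 18 h, then read by LiveBLAzer B/G FRET fluorescence after 2 h.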

[10] = qHTS assay to test for compound auto fluorescence at 590 nm (red) in HepG2 cell free culture (AID 720684)
Method in brief: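 Compound was pinned into wells holding MEM with 10% FBS and no cells, and red fluorescence was read at Ex/Em 540/590 nm. Signal is expressed as auto fluorescence equivalency relative to Rose Bengal sodium.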
% is set by controls: 0 for no effect and ±100 for the full control effect.

Glucocorticoid receptor (Homo sapiens), sequence (P04150 whole entry, looked up): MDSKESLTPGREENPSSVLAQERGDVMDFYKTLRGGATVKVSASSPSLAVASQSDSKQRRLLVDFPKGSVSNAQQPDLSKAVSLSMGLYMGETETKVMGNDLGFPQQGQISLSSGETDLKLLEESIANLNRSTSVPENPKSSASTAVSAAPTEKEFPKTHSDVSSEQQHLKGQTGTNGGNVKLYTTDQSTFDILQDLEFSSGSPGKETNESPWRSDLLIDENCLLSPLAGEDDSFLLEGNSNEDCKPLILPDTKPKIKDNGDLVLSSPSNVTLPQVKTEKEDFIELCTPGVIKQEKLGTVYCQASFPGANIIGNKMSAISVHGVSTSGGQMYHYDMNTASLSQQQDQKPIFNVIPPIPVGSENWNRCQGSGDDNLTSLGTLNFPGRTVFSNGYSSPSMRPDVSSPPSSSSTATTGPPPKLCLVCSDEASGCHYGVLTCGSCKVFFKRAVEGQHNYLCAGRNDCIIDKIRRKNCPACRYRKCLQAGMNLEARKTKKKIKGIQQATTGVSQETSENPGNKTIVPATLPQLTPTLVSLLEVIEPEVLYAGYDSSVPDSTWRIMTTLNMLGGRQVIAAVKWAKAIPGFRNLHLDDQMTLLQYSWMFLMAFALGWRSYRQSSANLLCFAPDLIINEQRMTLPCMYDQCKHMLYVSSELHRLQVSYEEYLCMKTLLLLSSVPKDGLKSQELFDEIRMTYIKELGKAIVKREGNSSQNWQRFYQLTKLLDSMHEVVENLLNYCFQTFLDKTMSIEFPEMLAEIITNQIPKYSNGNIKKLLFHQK

CC/C=C\CCOC(C)OCC (stereo not given)
inactive: outcome [1] | outcome [2] | outcome [3] | outcome [4] | outcome [5] | outcome [6] | outcome [7] | Potency [8] | Potency [9]

Nc1ccn([C@@H]2O[C@H](CO)[C@@H](O)C2(F)F)c(=O)n1
inactive: outcome [1] | outcome [2] | outcome [3] | outcome [4] | outcome [5] | outcome [6] | outcome [7] | Potency [8]

CCOC(=O)C1=NOC(c2ccccc2)(c2ccccc2)C1
inactive: outcome [1] | outcome [2] | outcome [3] | outcome [4] | outcome [10] | outcome [5] | outcome [6] | Potency [8] | Potency [9]

CCCCCCCCCCOc1cc2c(=O)c(C(=O)OCC)c[nH]c2cc1OCC
inactive: outcome [1] | outcome [2] | outcome [3] | outcome [4] | outcome [5] | outcome [6] | outcome [7]

COC(=O)Nc1ccc(Cl)c(Cl)c1
inactive: outcome [1] | outcome [2] | outcome [3] | outcome [4] | outcome [5] | outcome [6] | Potency [8]

CCCc1ncc(C[n+]2ccccc2C)c(N)n1
inactive: fluorescence, % of fluorescein [1] -0.083% [at 18.6 µM] | fluorescence, % of fluorescent control [2] -0.136% [at 18.6 µM] | activity change [3] -0.0094% [at 18.6 µM] | fluorescence, % of fluorescent control [4] 0.0061% [at 18.6 µM] | fluorescence, % of fluorescent control [5] 0.0057% [at 18.6 µM] | fluorescence, % of fluorescein control [6] 0.0635% [at 18.6 µM] | Potency [8] | Potency [9]

CC(C)(N)C#N
inactive: outcome [1] | outcome [2] | outcome [3] | outcome [4] | outcome [5] | outcome [6] | outcome [7] | Potency [8]

CN(C)C(=O)Oc1ccc[n+](C)c1
inactive: outcome [1] | outcome [2] | outcome [3] | outcome [4] | outcome [10] | outcome [5] | outcome [6] | Potency [9]
active: Potency [8] 26.8 µM

CC(C)c1ccc2ncccc2c1
inactive: outcome [1] | outcome [2] | outcome [3] | outcome [4] | outcome [5] | outcome [6] | outcome [7]

Cc1c(N)c(=O)n(-c2ccccc2)n1C
inactive: fluorescence, % of fluorescein [1] -0.0771% [at 18.6 µM] | fluorescence, % of fluorescent control [2] 0.0935% [at 18.6 µM] | activity change [3] -0.102% [at 18.6 µM] | fluorescence, % of fluorescent control [4] 0.419% [at 18.6 µM] | fluorescence, % of Rose Bengal [10] 0.0086% [at 18.6 µM] | fluorescence, % of fluorescent control [5] -0.0617% [at 18.6 µM] | fluorescence, % of fluorescein control [6] -0.0689% [at 18.6 µM] | Potency [8] | Potency [9]

Cc1nc2ccc(CN(C)c3ccc(C(=O)N[C@@H](CCC(=O)O)C(=O)O)s3)cc2c(=O)[nH]1
inactive: outcome [1] | outcome [2] | outcome [3] | outcome [4] | outcome [5] | outcome [6] | outcome [7]

CCC1C(=O)OCC1Cc1cncn1C (stereo not given)
inactive: outcome [1] | outcome [2] | outcome [3] | outcome [4] | outcome [5] | outcome [6] | outcome [7]

CC(C)(C#N)Nc1nc(Cl)nc(NC2CC2)n1
inactive: outcome [1] | outcome [2] | outcome [3] | outcome [4] | outcome [5] | outcome [6] | outcome [7] | Potency [8]

CC[N+](CC)(CC)CCOc1cccc(OCC[N+](CC)(CC)CC)c1OCC[N+](CC)(CC)CC
inactive: outcome [1] | outcome [2] | outcome [3] | outcome [4] | outcome [10] | outcome [5] | outcome [6] | Potency [8] | Potency [9]

CC(=O)c1ccc2ccccc2c1
inactive: outcome [1] | outcome [2] | outcome [3] | outcome [4] | outcome [10] | outcome [5] | outcome [6] | Potency [8] | Potency [9]

CC(C)C(=O)OC(=O)C(C)C
inactive: outcome [1] | outcome [2] | outcome [3] | outcome [4] | outcome [10] | outcome [5] | outcome [6] | Potency [8] | Potency [9]

C[C@H]1C[C@H]2[C@@H]3CCC4=CC(=O)C=C[C@]4(C)[C@H]3C(=O)C[C@]2(C)[C@@]1(O)C(=O)CO
active: Potency [9] 2.13 µM
inactive: outcome [1] | outcome [2] | outcome [3] | outcome [4] | outcome [5] | outcome [6] | outcome [7] | Potency [8]

CC(C)(CCC(=O)O)C(=O)O
inactive: outcome [1] | outcome [2] | outcome [3] | outcome [4] | outcome [10] | outcome [5] | outcome [6] | Potency [8] | Potency [9]

CCC(=O)OCc1ccccc1
inactive: outcome [1] | outcome [2] | outcome [3] | outcome [4] | outcome [5] | outcome [6] | Potency [8] | Potency [9]

O=C(O)Cc1csc(-c2ccc(Cl)cc2)n1
inactive: outcome [1] | outcome [2] | outcome [3] | outcome [4] | outcome [5] | outcome [6] | outcome [7]

OCCc1ccccn1
inactive: outcome [1] | outcome [2] | outcome [3] | outcome [4] | outcome [5] | outcome [6] | outcome [7] | Potency [8] | Potency [9]

CN(C)CCN(C)CCN(C)C
inactive: outcome [1] | outcome [2] | outcome [3] | outcome [4] | outcome [5] | outcome [6] | outcome [7] | Potency [8] | Potency [9]

O=C(O)CNC(=O)c1ccc(CO)o1
inactive: outcome [1] | outcome [3] | outcome [4] | outcome [10] | outcome [5] | outcome [6] | outcome [7]

OCCCCCO
inactive: outcome [1] | outcome [3] | outcome [4] | outcome [5] | outcome [6] | outcome [7]

C=COCC1CCC(COC=C)CC1 (stereo not given)
inactive: outcome [1] | outcome [3] | outcome [4] | outcome [10] | outcome [5] | outcome [6] | outcome [7] | Potency [8]

CCCCCCC1CCC(=O)O1 (stereo not given)
inactive: outcome [1] | outcome [3] | outcome [4] | outcome [5] | outcome [6] | outcome [7]

CCOC(=O)COC(=O)c1ccccc1C(=O)OCC
inactive: outcome [1] | outcome [2] | outcome [3] | outcome [4] | outcome [5] | outcome [6] | Potency [8] | Potency [9]

NC(CCC(=O)O)C(=O)O (stereo not given)
inactive: outcome [1] | outcome [3] | outcome [4] | outcome [10] | outcome [5] | outcome [6] | Potency [8] | Potency [9]

CC1OC1C1CCC2(C)OC2C1 (stereo not given)
inactive: outcome [1] | outcome [3] | outcome [4] | outcome [10] | outcome [5] | outcome [6] | outcome [7] | Potency [8] | Potency [9]

CC(COc1ccccc1)NN (stereo not given)
inactive: outcome [1] | outcome [3] | outcome [4] | outcome [10] | outcome [5] | outcome [6] | outcome [7] | Potency [8] | Potency [9]

CC(CC=O)CC(C)(C)C (stereo not given)
inactive: outcome [1] | outcome [3] | outcome [4] | outcome [10] | outcome [5] | outcome [6] | outcome [7]

CCCCCCCCCCCCCCC(=O)O
inactive: outcome [2] | outcome [3] | outcome [4] | outcome [10] | outcome [5] | outcome [6] | outcome [7]

C=CCOCC(O)CO (stereo not given)
inactive: outcome [1] | outcome [3] | outcome [4] | outcome [10] | outcome [5] | outcome [6] | outcome [7] | Potency [8] | Potency [9]

CC1=NN(c2cccc(S(=O)(=O)O)c2)C(=O)C1
inactive: outcome [1] | outcome [3] | outcome [4] | outcome [5] | outcome [6] | outcome [7] | Potency [8] | Potency [9]

c1ccc2sc(SN3CCOCC3)nc2c1
inactive: outcome [1] | outcome [3] | outcome [4] | outcome [10] | outcome [5] | outcome [6] | outcome [7] | Potency [8] | Potency [9]

CNCCO
inactive: outcome [1] | outcome [3] | outcome [4] | outcome [5] | outcome [6] | outcome [7]

CCCC[N+](C)(CCCC)CCCC
inactive: outcome [1] | outcome [2] | outcome [3] | outcome [4] | outcome [5] | outcome [6] | Potency [8] | Potency [9]

[Ca+2]
inactive: outcome [1] | outcome [3] | outcome [4] | outcome [10] | outcome [5] | outcome [6] | outcome [7] | Potency [8]

Cc1ncc([C@@H](CCCCCCc2ccc3c(n2)NCCC3)CC(=O)O)cn1
inactive: outcome [1] | outcome [3] | outcome [4] | outcome [5] | outcome [6] | outcome [7]

COc1cc(C(=O)OC(COCCC(C)C)CN2CCOCC2)cc(OC)c1OC (stereo not given)
inactive: outcome [1] | outcome [3] | outcome [4] | outcome [10] | outcome [5] | outcome [6] | outcome [7] | Potency [8] | Potency [9]

COCCOC[C@H](CC1(C(=O)NC2CCC(C(=O)O)CC2)CCCC1)C(=O)Oc1ccc2c(c1)CCC2 (stereo not given in full)
inactive: outcome [1] | outcome [3] | outcome [4] | outcome [10] | outcome [5] | outcome [6] | outcome [7] | Potency [8] | Potency [9]

O=C(O)c1cn(C2CC2)c2cc(N3CCNCC3)c(F)cc2c1=O
inactive: fluorescence, % of fluorescein [1] -0.0935% [at 18.6 µM] | activity change [3] 0.0246% [at 18.6 µM] | fluorescence, % of fluorescent control [4] -0.102% [at 18.6 µM] | fluorescence, % of fluorescent control [5] 0.0229% [at 18.6 µM] | fluorescence, % of fluorescein control [6] 0.0355% [at 18.6 µM] | fluorescence, % of fluorescent control [7] -0.0408% [at 18.6 µM] | Potency [8] | Potency [9]

CC(=O)c1cnccn1
inactive: outcome [1] | outcome [3] | outcome [4] | outcome [10] | outcome [5] | outcome [6] | outcome [7] | Potency [8] | Potency [9]

CNC(=O)Nc1ccc(Cl)c(Cl)c1
inactive: outcome [1] | outcome [3] | outcome [4] | outcome [10] | outcome [5] | outcome [6] | outcome [7] | Potency [8]

CC(=O)c1ccccc1[N+](=O)[O-]
inactive: outcome [1] | outcome [3] | outcome [4] | outcome [5] | outcome [6] | outcome [7]

CC12CCC(C(=O)C1=O)C2(C)C (stereo not given)
inactive: outcome [1] | outcome [3] | outcome [4] | outcome [10] | outcome [5] | outcome [6] | outcome [7] | Potency [8] | Potency [9]

Nc1c2c(nc3c1CCC3)CCCC2
inactive: outcome [2] | outcome [3] | outcome [4] | outcome [10] | outcome [5] | outcome [6] | outcome [7]

From PubChem BioAssay (Tox21)
